Compound activity: PubChem, Sanford-Burnham Center for Chemical Genomics
CYP2C9 act = activators of human CYP2C9 | P11712 | recombinant CYP2C9, luciferin-H conversion, luminescence; active compounds read high; factor 1 = untreated enzyme, 0 = blocked | activation factor at 5 µM | 96,000 compounds, 1.4% hits | AID 1024;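 active = activation factor of 2 or more for CYP2C9 at a 5 µM dose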;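 also: 0 = sulfaphenazole-blocked wells and 1 = vehicle-only wells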
Target sequence (P11712 whole entry, looked up): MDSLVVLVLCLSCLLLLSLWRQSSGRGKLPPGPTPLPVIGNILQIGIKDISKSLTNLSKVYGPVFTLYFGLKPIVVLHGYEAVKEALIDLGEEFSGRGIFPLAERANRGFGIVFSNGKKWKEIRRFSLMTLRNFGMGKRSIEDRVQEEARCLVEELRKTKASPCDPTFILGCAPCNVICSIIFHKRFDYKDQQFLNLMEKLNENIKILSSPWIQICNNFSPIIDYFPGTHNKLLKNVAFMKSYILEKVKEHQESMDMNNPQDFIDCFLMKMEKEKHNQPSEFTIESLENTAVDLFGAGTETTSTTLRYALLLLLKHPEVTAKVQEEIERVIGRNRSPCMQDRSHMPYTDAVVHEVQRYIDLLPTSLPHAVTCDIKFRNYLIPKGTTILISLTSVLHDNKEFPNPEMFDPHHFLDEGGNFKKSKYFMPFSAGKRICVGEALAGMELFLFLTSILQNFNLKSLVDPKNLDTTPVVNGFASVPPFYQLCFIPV
CYP2C9 inh = inhibitors of human CYP2C9 | P11712 | CYP2C9 Supersomes, luciferin-H conversion, luminescence | inhibition, % at 5 µM | 96,000 compounds, 20% hits | AID 777;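 active = blocking of liver enzyme CYP2C9 beyond about 50% at 5 µM, limit read from the data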
CYP2C19 inh = blocks human cytochrome P450 2C19; P33261; CYP2C19 Supersomes, luciferin-H EGE luminescence, 30 min; inhibition, % at 5 µM; 96,000 compounds, 21% hits; AID 778;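 active = CYP2C19 inhibition above a set limit at 5 µM in the primary screen, cut at about 50% in these data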;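 also: plate controls were negative control wells for no effect and 2.5 mM tranylcypromine positive control for full effect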
PLAP act = human PLAP activation; activation fold at 20 µM; 96,000 compounds, 1.2% hits; purified PLAP enzyme, luminescent substrate read-out; active compounds read high; AID 696; P05187; in the data active = activation fold above about 2
CYP2C19 activ = increases human CYP2C19 enzyme activity | recombinant CYP2C19, luciferin-H EGE luminescence; active compounds read high; 0 = fully inhibited enzyme, 1 = untreated enzyme | activation factor at 5 µM | 96,000 tested, under 10 active | AID 1025;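 active = activation factor of at least 2 at 5 µM in the primary screen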;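 also: 0 = wells with 2.5 mM tranylcypromine and 1 = vehicle-only wells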
* = called active by the depositor. An excerpt weighted towards active compounds, which were near 31% of everything screened.

Results for CCCCC1(C)Cc2ccccc2C(=S)N1 (configuration not stated) ?
CYP2C9 act: 0.9; CYP2C9 inh: 7; CYP2C19 inh: 30; PLAP act: 0.9; CYP2C19 activ: 0.7

How did CC(C)C(=O)Nc1cccc(C(=O)Nc2ccccc2C(=O)O)c1 do in these assays?
CYP2C9 act: 0.2; CYP2C9 inh: 83*; CYP2C19 inh: -5; PLAP act: 1.3; CYP2C19 activ: 1

How did CCOC(=O)C1=NN(c2ccc(C)cc2)C2(S1)SC(C(C)=O)=C(C)N2c1ccccc1 (configuration not stated) do in these assays?
CYP2C9 act: 0.5; CYP2C9 inh: 54*; CYP2C19 inh: 39; PLAP act: 1.2; CYP2C19 activ: 0.6

What do the screens show for `CCOC(=O)C(=CNc1cc(C)nn1-c1ccccc1)C(=O)OCC`?
CYP2C9 act: 0.4; CYP2C9 inh: 63*; CYP2C19 inh: 14; PLAP act: 1.3; CYP2C19 activ: 0.9

How did O=C(CSc1cn(CCNC(=O)c2cccs2)c2ccccc12)NCC1CCCO1 (configuration not stated) do in these assays?
CYP2C9 act: 0.2; CYP2C9 inh: 81*; CYP2C19 inh: 34; PLAP act: 1.1; CYP2C19 activ: 0.7

What do the screens show for `CC(C)c1ccc(OCc2ccc(C(=O)N3CCN(c4ccccn4)CC3)cc2)cc1`?
CYP2C9 act: 0.6; CYP2C9 inh: 43; CYP2C19 inh: 27; PLAP act: 1; CYP2C19 activ: 0.7

What do the screens show for `COc1ccc(NC(=O)CN(c2cc(C)cc(C)c2)S(=O)(=O)c2c(C)noc2C)cc1OC`?
CYP2C9 act: 0.5; CYP2C9 inh: 50*; CYP2C19 inh: 14; PLAP act: 1.2; CYP2C19 activ: 0.9

How did CCOC(=O)C1=NN(c2cccc(C)c2)C2(S1)SC(C(C)=O)=C(C)N2c1ccccc1 (configuration not stated) do in these assays?
CYP2C9 act: 0.2; CYP2C9 inh: 80*; CYP2C19 inh: 47; PLAP act: 1.5; CYP2C19 activ: 0.5

What do the screens show for `O=C1c2ccccc2S(=O)(=O)N1CC(O)COc1ccc(Br)cc1` (configuration not stated)?
CYP2C9 act: 0.3; CYP2C9 inh: 69*; CYP2C19 inh: 100*; PLAP act: 1.1; CYP2C19 activ: 0

How did O=C(c1ccccc1F)N1CCc2ccccc21 do in these assays?
CYP2C9 act: 3.5*; CYP2C9 inh: -250; CYP2C19 inh: 62*; PLAP act: 1; CYP2C19 activ: 0.4

Results for Nn1c(SCc2ccccc2)nnc1-c1ccccn1 ?
CYP2C9 act: 1.1; CYP2C9 inh: -13; CYP2C19 inh: 17; PLAP act: 1; CYP2C19 activ: 0.8

How did O=C(Nc1nc(=O)c2ccccc2s1)c1ccccc1 do in these assays?
CYP2C9 act: 1; CYP2C9 inh: -2; CYP2C19 inh: -8; PLAP act: 0.8; CYP2C19 activ: 1.1

What do the screens show for `O=C(CSc1nnc(CNC(=O)c2ccccc2F)o1)c1ccc(Cl)cc1`?
CYP2C9 act: 0.5; CYP2C9 inh: 54*; CYP2C19 inh: 37; PLAP act: 1.3; CYP2C19 activ: 0.6

How did CC(C)Oc1cccc(C(=O)NC(=S)Nc2cccc(C(F)(F)F)c2)c1 do in these assays?
CYP2C9 act: 1.7; CYP2C9 inh: -71; CYP2C19 inh: -4; PLAP act: 1.1; CYP2C19 activ: 1

How did Cn1c(=O)[nH]c(=O)c2c1nc(NC1CCCCC1)n2CC(=O)NC1CCCCC1 do in these assays?
CYP2C9 act: 1; CYP2C9 inh: -2; CYP2C19 inh: -1; PLAP act: 0.8; CYP2C19 activ: 1

What do the screens show for `O=C(C1CCN(S(=O)(=O)c2ccccc2)CC1)N1CCOCC1`?
CYP2C9 act: 0.9; CYP2C9 inh: 6; CYP2C19 inh: 8; PLAP act: 0.8; CYP2C19 activ: 0.9

How did CC(C)(C)NC(=O)NC(=O)CSc1ncc(C(F)(F)F)cc1Cl do in these assays?
CYP2C9 act: 1.1; CYP2C9 inh: -6; CYP2C19 inh: 4; PLAP act: 0.9; CYP2C19 activ: 1

How did COC(=O)CSc1nnc(-c2ccoc2C)n1-c1ccc(C)cc1 do in these assays?
CYP2C9 act: 0.9; CYP2C9 inh: 5; CYP2C19 inh: 40; PLAP act: 1; CYP2C19 activ: 0.6

Results for CCOC(=O)N1CCC(NC(=O)c2cccc3c2C(=O)N(CCOC)C3)CC1 ?
CYP2C9 act: 0.1; CYP2C9 inh: 88*; CYP2C19 inh: 34; PLAP act: 1.5; CYP2C19 activ: 0.7

What do the screens show for `Cc1cccc(NC(=O)Cn2c(=O)n(Cc3ccco3)c(=N)c3c4c(sc32)COC(C)(C)C4)c1`?
CYP2C9 act: 0.4; CYP2C9 inh: 61*; CYP2C19 inh: 59*; PLAP act: 1.5; CYP2C19 activ: 0.4

How did Cc1ccc(-c2nnc(SCC(=O)N3CCOCC3)nc2-c2ccc(C)cc2)cc1 do in these assays?
CYP2C9 act: 0.7; CYP2C9 inh: 33; CYP2C19 inh: 14; PLAP act: 1.6; CYP2C19 activ: 0.9

Results for O=C(Nc1ccccc1)OCc1ccccn1 ?
CYP2C9 act: 0.9; CYP2C9 inh: 9; CYP2C19 inh: 51*; PLAP act: 0.9; CYP2C19 activ: 0.5

What do the screens show for `COc1cc(OC)c(C2CC(=O)N3CN(c4ccccc4)CSC3=C2C#N)cc1OC` (configuration not stated)?
CYP2C9 act: 0.6; CYP2C9 inh: 38; CYP2C19 inh: 15; PLAP act: 1.2; CYP2C19 activ: 0.9

Results for CCOc1ccc(C2CC(c3cccc(OC)c3)Nc3ncnn32)cc1 (configuration not stated) ?
CYP2C9 act: 0; CYP2C9 inh: 95*; CYP2C19 inh: 79*; PLAP act: 1.6; CYP2C19 activ: 0.2

Results for O=S(=O)(Nc1nc2ccccc2s1)c1ccc(Br)s1 ?
CYP2C9 act: 0; CYP2C9 inh: 96*; CYP2C19 inh: 81*; PLAP act: 1.4; CYP2C19 activ: 0.2

Results for COc1ccc(S(=O)(=O)N2CCC(C(=O)N3CCc4ccccc4C3)CC2)cc1Cl ?
CYP2C9 act: 0.7; CYP2C9 inh: 28; CYP2C19 inh: 92*; PLAP act: 1.9; CYP2C19 activ: 0.1

What do the screens show for `Cc1ccc(CC2C(=O)N(c3ncccn3)C(=O)C2C)cc1` (configuration not stated)?
CYP2C9 act: 0.9; CYP2C9 inh: 8; CYP2C19 inh: 9; PLAP act: 1.1; CYP2C19 activ: 0.9

How did O=c1oc2ccccc2c2c1ncn2C1CCCCC1 do in these assays?
CYP2C9 act: 0.8; CYP2C9 inh: 16; CYP2C19 inh: 16; PLAP act: 1.1; CYP2C19 activ: 0.8

How did O=C1CSc2ccccc2N1Cc1ccc(F)cc1 do in these assays?
CYP2C9 act: 0.3; CYP2C9 inh: 70*; CYP2C19 inh: 69*; PLAP act: 0.9; CYP2C19 activ: 0.3

Results for COc1cccc(N(CC(=O)NCCSc2ccccc2)S(C)(=O)=O)c1 ?
CYP2C9 act: 0.4; CYP2C9 inh: 56*; CYP2C19 inh: 93*; PLAP act: 0.9; CYP2C19 activ: 0.1

What do the screens show for `c1ccc(Cn2nnc3c(N4CCOCC4)ncnc32)cc1`?
CYP2C9 act: 0.9; CYP2C9 inh: 13; CYP2C19 inh: 76*; PLAP act: 1.2; CYP2C19 activ: 0.2
